Results taken from PubChem BioAssay (EPA / NIEHS).
Inconclusive results are not listed. Activity calls are given as the source filed them. The calls were made as follows, unless noted: active = hit-call score of the fitted dose curve at least 0.9, where 1 is the maximum; inactive = score below 0.9.

Columns and labels:
[1] = target: Myc proto-oncogene protein (Homo sapiens) (UniProt P01106); assay: ATG_Myc_CIS: Attagene CIS-FACTORIAL HepG2 Assay for human Myelocytomatosis (Myc) Proto-Oncogene Transcription Factor (AID 2282990); settings: HepG2, Attagene cis-reporter transcription factor activity; actives raise or lower the signal
Chain of Myc proto-oncogene protein (Homo sapiens) (P01106 whole entry, looked up): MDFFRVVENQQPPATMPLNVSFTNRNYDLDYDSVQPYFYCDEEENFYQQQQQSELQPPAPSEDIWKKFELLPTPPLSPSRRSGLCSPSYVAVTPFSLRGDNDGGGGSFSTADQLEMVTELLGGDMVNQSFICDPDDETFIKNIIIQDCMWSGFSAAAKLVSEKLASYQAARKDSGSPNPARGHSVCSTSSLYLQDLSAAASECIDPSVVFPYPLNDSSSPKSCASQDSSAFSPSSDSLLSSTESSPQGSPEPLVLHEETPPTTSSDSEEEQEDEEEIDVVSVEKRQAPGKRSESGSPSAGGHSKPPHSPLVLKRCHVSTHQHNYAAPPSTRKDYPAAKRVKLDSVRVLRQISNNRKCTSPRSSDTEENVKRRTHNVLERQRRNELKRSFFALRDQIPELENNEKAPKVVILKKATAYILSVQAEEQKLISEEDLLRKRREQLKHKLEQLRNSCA
How it was run: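 Transiently transfected HepG2 cells bearing cis-promoter reporter units for endogenous transcription factors; 24 h exposure. Reporter mRNA measured by RT-PCR, 6-FAM primer extension, HpaI cut and capillary electrophoresis; bidirectional fit relative to DMSO.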

[2] = ATG_NF_kB_CIS: Attagene CIS-FACTORIAL HepG2 Assay for human Nuclear Factor Kappa B (NF-kB) (AID 2282991); settings: HepG2 Attagene cis-factorial NF-kB reporter mRNA; actives raise or lower the signal
How it was run: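 HepG2, transient multi-reporter transfection, cis promoter elements (endogenous TFs). 24 h exposure. Total RNA → RT → PCR → 6-FAM label → HpaI → CE. Gain/loss vs DMSO.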

[3] = ATG_NRF2_ARE_CIS: Attagene CIS-FACTORIAL HepG2 Assay for human Nuclear Factor Erythroid 2 Related Factor 2 (NFR2) response to Antioxidant Response Elements (ARE) (AID 2282992); settings: HepG2 Attagene ARE/NRF2 reporter, transcription factor activity; actives raise or lower the signal;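 as to AC50: reporter mRNA level measured by RT-PCR and capillary electrophoresis fluorescence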
How it was run: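 Readout: reporter mRNA quantified by RT-PCR plus FAM-labelled primer extension, HpaI digestion and capillary electrophoresis, 24 h after dosing transfected HepG2 cells. Gain or loss of signal is fitted bidirectionally against DMSO baseline.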

[4] = target: Cellular tumor antigen p53 (Homo sapiens) (UniProt P04637); assay: ATG_p53_CIS: Attagene CIS-FACTORIAL HepG2 Assay for human p53 Transcription Factor (AID 2282994); settings: HepG2 p53 cis-element reporter, Attagene mRNA; actives raise or lower the signal
Chain of Cellular tumor antigen p53 (Homo sapiens) (P04637 whole entry, looked up): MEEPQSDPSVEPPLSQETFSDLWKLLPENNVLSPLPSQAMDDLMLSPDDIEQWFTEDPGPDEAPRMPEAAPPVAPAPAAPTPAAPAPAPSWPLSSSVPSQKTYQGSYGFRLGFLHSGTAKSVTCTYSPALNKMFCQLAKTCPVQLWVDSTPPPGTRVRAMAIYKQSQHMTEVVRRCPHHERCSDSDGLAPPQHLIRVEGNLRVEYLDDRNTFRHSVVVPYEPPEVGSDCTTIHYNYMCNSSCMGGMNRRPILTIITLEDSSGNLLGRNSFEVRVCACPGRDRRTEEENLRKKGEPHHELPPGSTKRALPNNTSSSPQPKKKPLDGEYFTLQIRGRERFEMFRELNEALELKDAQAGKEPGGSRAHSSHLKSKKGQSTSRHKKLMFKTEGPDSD
How it was run: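 Read-out: reporter mRNA by RT-PCR plus capillary electrophoresis with fluorescence detection. Human HepG2 liver cells carried transfected multi-reporter cis-element constructs, dosed 24 h. Gain or loss of signal fitted bidirectionally against DMSO control.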

[5] = BSK_3C_TissueFactor: BioMAP Diversity Plus: 3C Assay for Tissue Factor Biomarker Activity (AID 2282997); settings: BioMAP 3C HUVEC, tissue factor biomarker readout; actives raise or lower the signal
How it was run: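 After a 24 h chemical exposure of primary human umbilical vein endothelial cells, Tissue Factor levels were quantified by ELISA.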

[6] = BSK_3C_uPAR: BioMAP Diversity Plus: 3C Assay for Urokinase-type plasminogen activator receptor (uPAR) Biomarker Activity (AID 2282998); settings: BioMAP 3C HUVEC, uPAR biomarker ELISA; actives raise or lower the signal
How it was run: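 In this endothelial cell-based assay, human umbilical vein primary cells were treated with chemicals and harvested at 24 h. uPAR was quantified using ELISA, with gains or losses fitted relative to DMSO controls.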

[7] = BSK_3C_VCAM1: BioMAP Diversity Plus: 3C Assay for Vascular cell adhesion molecule 1 (VCAM1) Biomarker Activity (AID 2282999); settings: BioMAP 3C HUVEC, VCAM1 ELISA, cytokine-stimulated; actives raise or lower the signal
How it was run: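 HUVEC primary cells, 24 h compound exposure; VCAM-1 by ELISA; gain/loss of signal fitted bidirectionally vs DMSO baseline.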

[8] = BSK_4H_Eotaxin3: BioMAP Diversity Plus: 4H Assay for Eotaxin 3 Biomarker Activity (AID 2283000); settings: primary human endothelial cells (HUVEC); actives raise or lower the signal;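 also: CCL26 protein level quantified by ELISA in parallel with SRB cytotoxicity check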
How it was run: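 Chemicals were added to human umbilical vein endothelium cultures, and Eotaxin-3 was quantified by ELISA at 24 h. Values were derived by bidirectional fitting with DMSO serving as negative control and activity baseline.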

[9] = target: human Peroxisome Proliferator-activated Receptor delta (PPARd), PPARD (gene 5467) (UniProt Q03181); assay: ATG_PPARd_TRANS: Attagene TRANS-FACTORIAL HepG2 Assay for human Peroxisome Proliferator-activated Receptor delta (PPARd) (AID 2283002; active = hit-call score of the fitted dose curve at least 0.9, where 1 is the maximum)
Chain of human Peroxisome Proliferator-activated Receptor delta (PPARd), PPARD (gene 5467) (Q03181 whole entry, looked up, the tested form may be a part): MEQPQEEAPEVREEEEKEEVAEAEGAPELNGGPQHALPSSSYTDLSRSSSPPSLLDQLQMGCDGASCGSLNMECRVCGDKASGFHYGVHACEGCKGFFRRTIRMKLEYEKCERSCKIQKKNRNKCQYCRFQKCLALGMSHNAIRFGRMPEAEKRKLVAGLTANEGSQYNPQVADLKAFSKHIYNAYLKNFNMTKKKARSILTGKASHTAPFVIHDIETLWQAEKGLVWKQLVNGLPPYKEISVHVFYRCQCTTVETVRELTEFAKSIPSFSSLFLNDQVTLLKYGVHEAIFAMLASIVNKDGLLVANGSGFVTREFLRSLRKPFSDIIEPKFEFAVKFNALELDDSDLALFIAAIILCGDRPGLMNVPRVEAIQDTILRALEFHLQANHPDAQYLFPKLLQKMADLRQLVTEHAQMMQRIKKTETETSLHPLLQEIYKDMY
How it was run: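 HepG2 cells transiently transfected with GAL4-UAS multiplexed reporter units driven by exogenous chimeric NR-GAL4 proteins; 24 h compound exposure. Reporter mRNA measured by RT-PCR, 6-FAM primer extension, HpaI digestion and capillary electrophoresis; gain of signal fitted relative to DMSO.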

[10] = read-out: Intercellular Adhesion Molecule 1 (ICAM1), ICAM1 (gene 3383); assay: BSK_3C_ICAM1: BioMAP Diversity Plus: 3C Assay for Intercellular Adhesion Molecule 1 (ICAM1) Biomarker Activity (AID 2283003); settings: primary human endothelial cells (HUVEC); actives raise or lower the signal
How it was run: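 Using DMSO as baseline, bidirectional curve fitting was applied to ICAM-1 ELISA signals from HUVEC in the 3C system, measured 24 h after compound addition.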

[11] = target: human Retinoic Acid Receptor beta (RARb), RARB (gene 5915) (UniProt P10826); assay: ATG_RARb_TRANS: Attagene TRANS-FACTORIAL HepG2 Assay for human Retinoic Acid Receptor beta (AID 2283004; active = hit-call score of the fitted dose curve at least 0.9, where 1 is the maximum)
Chain of human Retinoic Acid Receptor beta (RARb), RARB (gene 5915) (P10826 whole entry, looked up): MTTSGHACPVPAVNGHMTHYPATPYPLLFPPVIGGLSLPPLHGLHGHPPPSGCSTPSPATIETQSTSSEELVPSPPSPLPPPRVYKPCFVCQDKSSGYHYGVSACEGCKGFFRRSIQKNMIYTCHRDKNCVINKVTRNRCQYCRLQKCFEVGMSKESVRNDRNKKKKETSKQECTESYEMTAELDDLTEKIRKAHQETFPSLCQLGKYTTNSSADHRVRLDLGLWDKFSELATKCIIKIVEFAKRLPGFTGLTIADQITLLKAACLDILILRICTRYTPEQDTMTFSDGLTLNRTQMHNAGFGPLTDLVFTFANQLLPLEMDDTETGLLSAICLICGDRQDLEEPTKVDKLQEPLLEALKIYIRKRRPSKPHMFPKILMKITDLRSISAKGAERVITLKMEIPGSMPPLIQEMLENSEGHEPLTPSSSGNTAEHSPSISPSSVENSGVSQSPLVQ
How it was run: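 Transient transfection of HepG2 with multiple reporter units → chemical dosing, 24 h → total RNA isolation → RT with oligo(dT) → reporter-specific PCR, 6-FAM primer extension, HpaI digest → capillary electrophoresis. Positive direction vs DMSO control.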

[12] = target: Retinoic acid receptor alpha (Homo sapiens) (UniProt P10276); assay: ATG_RARa_TRANS: Attagene TRANS-FACTORIAL HepG2 Assay for human Retinoic Acid Receptor alpha (RARa) (AID 2283005; active = hit-call score of the fitted dose curve at least 0.9, where 1 is the maximum)
Chain of Retinoic acid receptor alpha (Homo sapiens) (P10276 whole entry, looked up, the tested form may be a part): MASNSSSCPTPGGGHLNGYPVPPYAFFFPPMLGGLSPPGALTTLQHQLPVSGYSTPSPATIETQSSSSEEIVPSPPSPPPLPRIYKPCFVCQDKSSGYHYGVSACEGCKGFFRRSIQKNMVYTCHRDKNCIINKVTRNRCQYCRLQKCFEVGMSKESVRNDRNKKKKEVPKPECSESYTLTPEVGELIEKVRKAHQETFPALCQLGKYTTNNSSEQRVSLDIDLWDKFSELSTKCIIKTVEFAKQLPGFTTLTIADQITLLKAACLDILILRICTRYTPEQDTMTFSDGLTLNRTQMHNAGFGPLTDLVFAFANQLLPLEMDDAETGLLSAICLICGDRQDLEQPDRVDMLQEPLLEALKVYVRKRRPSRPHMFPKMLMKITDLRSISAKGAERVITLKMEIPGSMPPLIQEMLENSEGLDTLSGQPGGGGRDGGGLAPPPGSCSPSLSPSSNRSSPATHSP
How it was run: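 HepG2 transiently transfected with multiplex GAL4-UAS reporter units including a human RARa–GAL4 chimera; 24 h compound exposure. Reporter mRNA quantified by RT-PCR, 6-FAM labeling and capillary electrophoresis; gain of signal versus DMSO.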

[13] = BSK_3C_Proliferation: Cell Proliferation Assessment in the BioMAP Diversity Plus: 3C Assay (AID 2283006); settings: primary human endothelial cells (HUVEC);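 as to AC50: potency may reflect either rise or fall in cell number versus DMSO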
How it was run: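 Measured here: sulforhodamine B (0.1%) staining of TCA-fixed sub-confluent umbilical vein endothelial cultures 48 h post-dosing, absorbance 560 nm. DMSO served as negative control and baseline; both signal gain and loss were modelled.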

[14] = target: Peroxisome proliferator-activated receptor gamma (Homo sapiens) (UniProt P37231); assay: ATG_PPARg_TRANS: Attagene TRANS-FACTORIAL HepG2 Assay for human Peroxisome Proliferator-activated Receptor-gamma (PPARg) (AID 2283007; active = hit-call score of the fitted dose curve at least 0.9, where 1 is the maximum)
Chain of Peroxisome proliferator-activated receptor gamma (Homo sapiens) (P37231 whole entry, looked up): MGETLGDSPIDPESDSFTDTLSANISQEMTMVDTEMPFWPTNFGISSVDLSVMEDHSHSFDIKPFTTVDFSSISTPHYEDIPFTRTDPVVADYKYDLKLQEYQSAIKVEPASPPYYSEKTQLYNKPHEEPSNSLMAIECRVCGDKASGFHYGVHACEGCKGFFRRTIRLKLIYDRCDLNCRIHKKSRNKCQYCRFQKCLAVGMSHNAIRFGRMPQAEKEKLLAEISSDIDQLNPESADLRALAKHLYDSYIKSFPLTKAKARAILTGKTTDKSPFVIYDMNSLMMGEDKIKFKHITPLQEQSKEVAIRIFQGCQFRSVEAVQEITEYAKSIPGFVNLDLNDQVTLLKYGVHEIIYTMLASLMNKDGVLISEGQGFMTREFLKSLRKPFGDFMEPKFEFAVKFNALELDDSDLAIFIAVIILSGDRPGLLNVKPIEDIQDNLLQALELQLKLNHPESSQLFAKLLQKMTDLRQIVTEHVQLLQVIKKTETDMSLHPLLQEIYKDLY
How it was run: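 Multiplexed reporter transcription units in HepG2, 24 h dosing, reporter transcripts quantified by fluorescent RT-PCR and capillary electrophoresis. Increase over DMSO scored.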

[15] = target: Nuclear receptor subfamily 1 group I member 2 (Homo sapiens) (UniProt O75469); assay: ATG_PXR_TRANS: Attagene TRANS-FACTORIAL HepG2 Assay for human Pregnane X Receptor (PXR) (AID 2283008; active = hit-call score of the fitted dose curve at least 0.9, where 1 is the maximum)
Chain of Nuclear receptor subfamily 1 group I member 2 (Homo sapiens) (O75469 whole entry, looked up, the tested form may be a part): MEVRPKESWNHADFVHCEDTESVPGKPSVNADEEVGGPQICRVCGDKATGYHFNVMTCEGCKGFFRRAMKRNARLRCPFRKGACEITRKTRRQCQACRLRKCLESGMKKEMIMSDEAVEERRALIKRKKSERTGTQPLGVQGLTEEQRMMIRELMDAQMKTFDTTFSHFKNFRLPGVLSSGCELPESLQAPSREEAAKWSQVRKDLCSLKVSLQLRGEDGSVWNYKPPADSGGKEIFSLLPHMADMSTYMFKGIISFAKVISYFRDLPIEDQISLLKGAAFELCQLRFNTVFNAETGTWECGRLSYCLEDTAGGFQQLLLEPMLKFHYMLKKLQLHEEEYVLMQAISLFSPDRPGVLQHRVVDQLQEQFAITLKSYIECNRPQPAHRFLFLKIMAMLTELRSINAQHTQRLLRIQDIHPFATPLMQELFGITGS
How it was run: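 Trans-factorial format: exogenous NR-Gal4 fusion activity, not endogenous factor, in transfected human HepG2 liver cells. After 24 h dosing, RNA isolated, reverse-transcribed, amplified and resolved by capillary electrophoresis; induction scored versus DMSO.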

[16] = target: human Retinoic Acid Receptor gamma (RARg), RARG (gene 5916) (UniProt P13631); assay: ATG_RARg_TRANS: Attagene TRANS-FACTORIAL HepG2 Assay for human Retinoic Acid Receptor gamma (RARg) (AID 2283009; active = hit-call score of the fitted dose curve at least 0.9, where 1 is the maximum)
Chain of human Retinoic Acid Receptor gamma (RARg), RARG (gene 5916) (P13631 whole entry, looked up, the tested form may be a part): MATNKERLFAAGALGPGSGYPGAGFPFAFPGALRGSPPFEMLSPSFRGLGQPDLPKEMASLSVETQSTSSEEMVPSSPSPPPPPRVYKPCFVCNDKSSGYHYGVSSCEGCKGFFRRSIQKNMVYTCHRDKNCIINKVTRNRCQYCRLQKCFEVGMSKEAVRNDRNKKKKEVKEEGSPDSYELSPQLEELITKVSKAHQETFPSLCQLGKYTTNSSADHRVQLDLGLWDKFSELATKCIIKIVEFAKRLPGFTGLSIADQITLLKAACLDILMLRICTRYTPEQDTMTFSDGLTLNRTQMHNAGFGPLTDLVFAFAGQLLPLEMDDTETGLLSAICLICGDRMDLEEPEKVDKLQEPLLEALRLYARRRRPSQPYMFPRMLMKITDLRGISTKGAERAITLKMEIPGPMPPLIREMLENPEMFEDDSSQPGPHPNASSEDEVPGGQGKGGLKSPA
How it was run: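 Gain-of-signal relative to DMSO is reported from fluorescent capillary electrophoresis of RT-PCR reporter products. These came from HepG2 cells expressing transfected RARg-GAL4 chimeras with UAS reporters, harvested 24 h after dosing.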

[17] = target: human RAR-related Orphan Receptor beta (RORb), RORB (gene 6096) (UniProt Q92753); assay: ATG_RORb_TRANS: Attagene TRANS-FACTORIAL HepG2 Assay for human RAR-related Orphan Receptor beta (RORb) (AID 2283010; active = hit-call score of the fitted dose curve at least 0.9, where 1 is the maximum)
Chain of human RAR-related Orphan Receptor beta (RORb), RORB (gene 6096) (Q92753 whole entry, looked up, the tested form may be a part): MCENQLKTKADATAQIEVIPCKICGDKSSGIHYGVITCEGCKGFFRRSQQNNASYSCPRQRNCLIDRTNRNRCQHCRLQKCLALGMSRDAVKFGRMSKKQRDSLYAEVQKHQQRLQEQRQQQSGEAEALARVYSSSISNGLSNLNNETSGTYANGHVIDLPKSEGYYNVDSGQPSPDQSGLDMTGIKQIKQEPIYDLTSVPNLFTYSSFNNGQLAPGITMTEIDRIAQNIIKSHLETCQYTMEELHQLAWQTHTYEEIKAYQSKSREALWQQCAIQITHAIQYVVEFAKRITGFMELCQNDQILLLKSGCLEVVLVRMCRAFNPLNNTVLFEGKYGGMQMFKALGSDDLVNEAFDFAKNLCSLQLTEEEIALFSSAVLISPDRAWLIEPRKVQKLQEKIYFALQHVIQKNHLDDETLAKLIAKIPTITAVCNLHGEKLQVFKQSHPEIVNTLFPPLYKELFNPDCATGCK
How it was run: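 Multiplexed transcription-factor reporter assay: HepG2 cells transiently carrying NR-Gal4/GAL4-UAS constructs, 24 h treatment, mRNA quantified by RT-PCR plus capillary electrophoresis fluorescence; activity scored as induction over DMSO.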

[18] = target: human Peroxisome Proliferator-activated Receptor alpha (PPARa), PPARA (gene 5465) (UniProt Q07869); assay: ATG_PPARa_TRANS: Attagene TRANS-FACTORIAL HepG2 Assay for human Peroxisome Proliferator-activated Receptor alpha (PPARa) (AID 2283001; active = hit-call score of the fitted dose curve at least 0.9, where 1 is the maximum)
Chain of human Peroxisome Proliferator-activated Receptor alpha (PPARa), PPARA (gene 5465) (Q07869 whole entry, looked up, the tested form may be a part): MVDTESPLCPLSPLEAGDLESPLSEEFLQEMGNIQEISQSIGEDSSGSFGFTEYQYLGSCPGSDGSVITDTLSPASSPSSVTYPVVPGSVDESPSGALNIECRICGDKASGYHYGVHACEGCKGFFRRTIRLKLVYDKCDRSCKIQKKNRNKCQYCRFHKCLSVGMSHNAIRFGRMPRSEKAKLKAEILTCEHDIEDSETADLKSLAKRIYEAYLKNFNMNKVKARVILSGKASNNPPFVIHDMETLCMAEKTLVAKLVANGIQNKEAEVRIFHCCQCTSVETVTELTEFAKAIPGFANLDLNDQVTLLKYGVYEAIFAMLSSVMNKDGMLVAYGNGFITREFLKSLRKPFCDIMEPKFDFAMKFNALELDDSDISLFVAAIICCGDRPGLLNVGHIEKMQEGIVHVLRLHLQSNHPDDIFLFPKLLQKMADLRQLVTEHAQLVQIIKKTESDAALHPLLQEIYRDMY
How it was run: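 Transient HepG2 transfection, GAL4-UAS reporters, NR-Gal4 chimeras; 24 h compound exposure. Readout: reporter transcripts by RT-PCR, 6-FAM primer extension, HpaI digest, capillary electrophoresis. Positive direction vs DMSO baseline.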

[19] = target: human RAR-related Orphan Receptor gamma (RORg), RORC (gene 6097) (UniProt P51449); assay: ATG_RORg_TRANS: Attagene TRANS-FACTORIAL HepG2 Assay for human RAR-related Orphan Receptor gamma (RORg) (AID 2283011; active = hit-call score of the fitted dose curve at least 0.9, where 1 is the maximum)
How it was run: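 First, HepG2 liver cells were transfected with GAL4-UAS-driven reporter constructs and the RORg-Gal4 fusion. Next, they were treated with chemical for 24 h. Finally, reporter mRNA was quantified by RT-PCR and capillary electrophoresis, with upward activity fitted against DMSO.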

Measured: AC50

Nc1ccccc1N
active: [3] 9.26 µM | [4] 32.4 µM | [6] 4.58 µM | [7] 11 µM | [13] 9.14 µM
not listed: [18] | [19]
inactive: all other assays above

COc1ccc(C)cc1N
not listed: [5] | [12] | [15] | [17]
inactive: all other assays above

Clc1cc(Cl)c(Cl)cc1Cl
active: [5] 6.33 µM
not listed: [11] | [12] | [14] | [17] | [19]
inactive: all other assays above
